# Screening results as filed in PubChem.
# KB-3-1 tox: kills parental KB-3-1 adenocarcinoma cells; Potency, µM (series often up to 46.1 µM), usual class: cytotoxic; KB-3-1 viability, CellTiter-Glo ATP luminescence, 72 h; actives 1.4% (n = 400,000); AID 1347075; also: % is scaled to controls: 0 for no effect and ±100 for the full control effect; nearly all actives have a fitted effect of over 60% in size
#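 Here the drug-naive KB-3-1 line serves as comparator for MDR sub-line selectivity; cells received compound titrations, 72 h at 37 °C, then CellTiter-Glo readout.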
# ELG1 DNA repair: ELG1-dependent DNA repair inhibition | HEK293T ELG1-luciferase reporter, luminescence, 16 h; DNA damage induced by 5-fluorouridine | Potency, µM (highest dose often 46.1 µM), inactives show at the highest dose activity change, negative = inhibition, actives largely listed as inhibitors | actives 2.3% (n = 330,000); also: % is scaled to controls: 0 for no effect and ±100 for the full control effect; nearly all actives have a fitted effect of over 55% in size
#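 DMSO vehicle served as the neutral condition. Each well held 2,000 cells given 5-fluorouridine plus compound; after 16 hr at 37 °C/5% CO2, ONE-Glo was added and luciferase measured 30 min later.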
# KB-V1 cytotox: kills drug-selected multidrug resistant KB-V1 cells | KB-V1 MDR cells viability, CellTiter-Glo, 72 h | actives 3.4% (n = 400,000) | Potency, µM (titrated, usually from 46.1 µM), usual class: cytotoxic; also: % is scaled to controls: 0 for no effect and ±100 for the full control effect; nearly all actives have a fitted effect of over 60% in size
#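 Cells of the MDR subline KB-V1 are plated, dosed with compound at multiple concentrations, and incubated 72 h at 37 degrees C; CellTiter-Glo is then added and luminescence read after 10 min.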
# MCF10A rereplic: inducers of DNA re-replication in MCF 10A breast cells | MCF 10A DNA re-replication, Hoechst nuclear intensity, 48 h | Potency, µM (highest dose often 46.1 µM), without a hit: top-dose activity, positive = re-replication, usual class: activators | actives 2.9% (n = 350,000); also: % of control where 0% means no effect; nearly all actives have a fitted effect of over 50% in size
# SW480 rereplic: DNA re-replication induction in SW480 cells; SW480 DNA re-replication, Hoechst DNA content imaging, 48 h; AID 624297; actives 1.8% (n = 340,000); Potency, µM (highest dose often 46.1 µM), for inactives: at the top dose re-replication activation, hits mostly activators; also: % of control where 0% means no effect; nearly all actives have a fitted effect of over 55% in size
#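 Treated cells incubate 48 hr (37 C, 5% CO2), are stained 40 min with Hoechst, and nuclear fluorescence is enumerated; a rise in nuclei with high DNA signal marks re-replication.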
# An asterisk follows results filed as active; i = inactive; ? = inconclusive; . = no result shown. Shown are actives, neighbours in structure and some others; about 8.1% of the full set was active somewhere. Calls follow the shape of the dose curve; as a rule, active = well fitted curve in the direction sought with a large enough effect; inconclusive = small, poorly fitted or top-dose-only effect, or another doubt; inactive = no such curve, though single readings can be large; an effect the other way counts as inactive or inconclusive. Potency is read from the fitted curve at half-maximal effect.
SMILES,KB-3-1 tox,ELG1 DNA repair,KB-V1 cytotox,MCF10A rereplic,SW480 rereplic
CCC(=O)N1c2ccccc2CC1C(=O)NCCc1ccc(SC)cc1 (stereo unspecified),i,.,i,.,.
O=C(Nc1nc(-c2ccco2)c(-c2ccco2)s1)c1cnccn1,i,3%,2.1µM*,7%,5%
Cc1ccccc1-n1nnnc1SCC(=O)c1c(N)n(C2CC2)c(=O)[nH]c1=O,i,21µM*,i,0%,-5%
O=C(Nc1ccccc1)C1CCN(c2ncc(-c3ccc4c(c3)OCCCO4)s2)CC1,i,.,i,.,.
CCn1ncc(/C=C/C(=O)NCc2cnn(C)c2C)c1C,i,1%,i,3%,-10%
CC(C)(C)OC(=O)N1CCC(c2c(C(=O)NCCN3CCC(Cc4ccccc4)CC3)cnn2-c2ccccc2)CC1,i,.,?,.,.
O=C(N/N=C/c1ccc(O)cc1)Nc1cccc2nsnc12,?,?,i,?,15µM*
CC1Cc2ccccc2N1S(=O)(=O)c1ccc2c(c1)n(C)c(=O)c(=O)n2C (stereo unspecified),i,-12%,16µM*,16%,1%
COc1ccc(CNC(=O)c2c(O)nc3c(C)cccn3c2=O)cc1,i,.,?,.,.
CC(=O)Nc1ccc(S(=O)(=O)NCCC(=O)Nc2ccc(C)c(Cl)c2)cc1,i,-8%,i,2%,-74%
Cc1cccc(C)c1N(CC(=O)N1CCN(c2ccccc2F)CC1)S(C)(=O)=O,i,-7%,i,0.65µM*,-7%
COc1ccc(NC(=O)c2oc3ccc(S(=O)(=O)N4CCCCC4)cc3c2C)cc1,i,.,6.5µM*,.,.
O=C(CN1CCN(S(=O)(=O)c2cc(Br)ccc2Br)CC1)NCc1ccccc1Cl,i,.,3.7µM*,12%,11%
O=C(Nc1nnc(C2CC2)o1)c1ccc(S(=O)(=O)N2CCCc3ccccc32)cc1,?,7.3µM*,i,10%,4%
COC(=O)CSc1nc(SC)nc2c1sc1nc(-c3ccco3)c3c(c12)CC(C)(C)OC3,i,.,i,1%,-2%
COc1ccc(/C=C/C(=O)N(C)CC(=O)Nc2cccc(F)c2)cc1S(=O)(=O)N1CCCCC1,21µM*,?,i,?,21µM*
CCOC(=O)c1ccc(NC(=O)Nc2ccc3c4c(cccc24)C(=O)N3CC)cc1,i,-2%,i,23µM*,7%
CC(C)(C)OC(=O)N1CCCC(C(=O)Nc2ccc(C(=O)NCc3ccccc3)cc2)C1 (stereo unspecified),i,.,i,21%,-51%
O=C(CS(=O)(=O)c1ccccc1)Nc1nc(-c2ccccc2)cs1,i,5%,i,-3%,-3%
Cc1ccc(C)c(N2CCN(c3nc4ccccc4c4nc(CCn5nc(C)cc5C)nn34)CC2)c1,i,.,i,.,.
Cc1ccc(CNC(=O)C(=O)NCCC2CCCCN2S(=O)(=O)c2ccc(C)cc2)cc1 (stereo unspecified),i,?,3.7µM*,?,?
CCN(C(=O)c1cc2c(=O)[nH]c3ccc(C)cc3c2s1)c1cccc(C)c1,i,-7%,i,?,?
C#CCOCCOCCOCCNc1nc(N2CCN(C(=O)CCCCCCCCCCNC(=O)Cn3cc(C[C@@H](C)O)nn3)CC2)nc(N2CCN(C(=O)CCCCCCCCCCNC(=O)[C@H](CO)n3cc(CCCSC)nn3)CC2)n1,i,?,?,6.5µM*,8%
Cc1ccc(/C=C2\CCOC2=O)cc1,i,?,i,-5%,10%
Cc1occc1C(=O)N/N=C/C1=C(N2CCOCC2)C(=C\c2ccc(Cl)cc2Cl)/CC1,i,?,?,2.1µM*,2.9µM*
COc1cccc(C(=O)Nc2ccc(Cl)c(C(F)(F)F)c2)c1,i,-15%,i,10%,10%
O=C1C(=O)c2ccccc2C(O)=C1CCCCl,?,18µM*,?,?,-8%
COCCn1c(SCC(=O)Nc2ccc(S(=O)(=O)N(C)C)cc2)nc2ccccc21,i,15µM*,i,0%,-2%
Cc1ccc(-c2noc(CN(C(=O)C(c3ccccc3)c3ccccc3)C(C)C)n2)cc1,?,?,8.2µM*,10%,?
O=C(c1ccc(NS(=O)(=O)c2ccc(F)cc2)cc1)N1CCCCCC1,i,-13%,i,5%,-468%
